# PubChem BioAssay
# The source made the active and inactive calls.
# How the values were obtained:
# [1] = tested on: Plasmodium falciparum Sir2 (PF13_0152, Sir2A); test: Plasmodium falciparum Sir2A binding compounds – biochemical, small-molecule microarray, 635 nm fluorescence, primary screen (AID 1098); conditions: fluorescence 635 nm, higher = more signal;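 note: score merges spot fluorescence intensity with its signal-to-noise ratio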
# [2] = probe aDKK1 binding to arrayed compounds – biochemical, biotinylated probe, 635/667 nm fluorescence, primary screen (AID 1099); conditions: small-molecule microarray, higher = more signal;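 note: score merges 667nm spot fluorescence with signal to noise across triplicate slides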
# [3] = probe aCHRDL2 binding to arrayed compounds – biochemical, biotinylated probe, 635/667 nm fluorescence, primary screen (AID 1100); conditions: small-molecule microarray, higher = more signal
# [4] = change in splice reporter luminescence, either direction, cell-based, HEK293, spliceosome inhibition project, primary screen (AID 1101); conditions: HEK293 splicing luciferase reporter, 24 h, higher = more signal, called active from +8 up or from −8 down;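 note: HEK293 cells carrying a splicing-competent luciferase reporter gene; test concentration not given here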
# [5] = target: Fibroblast growth factor 10 (Homo sapiens) (UniProt O15520); test: compounds binding fibroblast growth factor 10 – biochemical, small-molecule microarray, 635 nm fluorescence, primary screen (AID 1102); conditions: FGF10 binding, fluorescence 635 nm, higher = more signal
# Chain of Fibroblast growth factor 10 (Homo sapiens) (O15520 whole entry, looked up): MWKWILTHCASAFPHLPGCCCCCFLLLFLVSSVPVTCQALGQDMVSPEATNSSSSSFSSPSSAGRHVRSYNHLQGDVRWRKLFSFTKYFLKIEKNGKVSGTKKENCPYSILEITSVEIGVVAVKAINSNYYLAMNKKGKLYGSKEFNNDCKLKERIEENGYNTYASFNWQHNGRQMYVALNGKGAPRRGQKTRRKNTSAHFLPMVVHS
# [6] = tested on: glycogen synthase kinase-3 (GSK3A per assay name; protocol says GSK3B); test: compounds binding glycogen synthase kinase-3 – biochemical, small-molecule microarray, 635 nm fluorescence, GSK3A, primary screen (AID 1103); conditions: fluorescence 635 nm, higher = more signal; note: the record names both GSK3A and GSK3B
# [7] = target: Epidermal growth factor receptor (Homo sapiens) (UniProt P00533); test: compounds binding epidermal growth factor receptor – biochemical, small-molecule microarray, 635 nm fluorescence, primary screen (AID 1104); conditions: EGFR binding, higher = more signal;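 note: score merges 667 nm emission intensity with spot signal to noise over triplicate slides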
# Chain of Epidermal growth factor receptor (Homo sapiens) (P00533 whole entry, looked up): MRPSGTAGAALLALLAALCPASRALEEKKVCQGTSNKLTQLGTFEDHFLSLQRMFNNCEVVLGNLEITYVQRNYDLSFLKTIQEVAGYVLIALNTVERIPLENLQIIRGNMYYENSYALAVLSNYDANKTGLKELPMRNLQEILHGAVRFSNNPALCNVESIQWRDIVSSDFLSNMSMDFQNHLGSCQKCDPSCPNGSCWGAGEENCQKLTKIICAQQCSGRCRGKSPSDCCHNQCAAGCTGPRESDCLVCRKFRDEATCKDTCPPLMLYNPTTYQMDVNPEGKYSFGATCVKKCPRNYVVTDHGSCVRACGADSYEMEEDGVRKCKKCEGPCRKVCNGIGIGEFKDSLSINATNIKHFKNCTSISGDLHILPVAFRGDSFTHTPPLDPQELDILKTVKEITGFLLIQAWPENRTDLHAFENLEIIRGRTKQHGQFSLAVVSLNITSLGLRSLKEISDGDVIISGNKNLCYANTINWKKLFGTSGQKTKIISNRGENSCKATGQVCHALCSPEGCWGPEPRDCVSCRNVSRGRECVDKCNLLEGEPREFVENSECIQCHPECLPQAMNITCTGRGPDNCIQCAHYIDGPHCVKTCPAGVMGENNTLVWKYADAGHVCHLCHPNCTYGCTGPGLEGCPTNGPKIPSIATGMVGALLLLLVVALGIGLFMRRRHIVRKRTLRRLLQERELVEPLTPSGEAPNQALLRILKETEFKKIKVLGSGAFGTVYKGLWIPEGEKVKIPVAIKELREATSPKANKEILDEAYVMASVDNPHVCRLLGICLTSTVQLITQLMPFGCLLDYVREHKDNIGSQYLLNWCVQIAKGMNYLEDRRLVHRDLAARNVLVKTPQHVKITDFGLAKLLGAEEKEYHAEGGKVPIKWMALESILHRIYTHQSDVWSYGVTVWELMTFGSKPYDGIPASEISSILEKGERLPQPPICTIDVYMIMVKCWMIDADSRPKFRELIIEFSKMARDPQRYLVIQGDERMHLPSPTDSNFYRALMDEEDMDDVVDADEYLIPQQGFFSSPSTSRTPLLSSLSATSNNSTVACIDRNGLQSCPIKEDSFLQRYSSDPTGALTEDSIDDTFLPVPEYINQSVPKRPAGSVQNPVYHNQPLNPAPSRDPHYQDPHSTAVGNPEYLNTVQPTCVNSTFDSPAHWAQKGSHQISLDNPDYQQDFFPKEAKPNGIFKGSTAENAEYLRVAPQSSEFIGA
# [8] = target: Follistatin-related protein 3 (Homo sapiens) (UniProt O95633); test: compounds binding follistatin-related protein 3 – biochemical, small-molecule microarray, 635 nm fluorescence, primary screen (AID 1105); conditions: FSTL3 binding, higher = more signal;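 note: score merges emission near 667 nm and signal to noise per printed spot across three slides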
# Chain of Follistatin-related protein 3 (Homo sapiens) (O95633 whole entry, looked up): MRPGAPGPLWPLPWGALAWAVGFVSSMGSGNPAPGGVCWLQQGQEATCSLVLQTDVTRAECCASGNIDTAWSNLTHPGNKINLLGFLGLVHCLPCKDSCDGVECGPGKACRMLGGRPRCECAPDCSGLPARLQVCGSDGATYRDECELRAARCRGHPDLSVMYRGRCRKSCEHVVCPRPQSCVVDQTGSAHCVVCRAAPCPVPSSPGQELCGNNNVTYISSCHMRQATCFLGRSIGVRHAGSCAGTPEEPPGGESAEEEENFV
# [9] = target: Dickkopf-related protein 1 (Homo sapiens) (UniProt O94907); test: small molecules binding DKK1 protein – biochemical, small-molecule microarray, 635 nm fluorescence scan, primary screen (AID 1106); conditions: higher = more signal;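 note: score merges emission near 667 nm with signal to noise over three replicate slides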
# Chain of Dickkopf-related protein 1 (Homo sapiens) (O94907 whole entry, looked up): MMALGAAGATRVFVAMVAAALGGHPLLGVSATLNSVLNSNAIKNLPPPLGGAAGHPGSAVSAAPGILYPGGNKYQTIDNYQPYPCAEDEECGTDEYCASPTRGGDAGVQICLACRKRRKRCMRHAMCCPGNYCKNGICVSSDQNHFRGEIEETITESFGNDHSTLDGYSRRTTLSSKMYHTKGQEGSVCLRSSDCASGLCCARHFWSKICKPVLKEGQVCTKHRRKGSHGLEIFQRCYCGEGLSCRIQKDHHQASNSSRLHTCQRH
# [10] = tested on: Inhibin beta A chain (activin A); test: small molecules binding activin A – biochemical, small-molecule microarray, 635 nm fluorescence scan, primary screen (AID 1107); conditions: INHBA, higher = more signal;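 note: mouse activin A protein probed at 4.33 µg/mL on printed slides; score merges bound-protein fluorescence near 667 nm with spot signal-to-noise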
# [11] = tested on: Human papillomavirus type 1a protein E7 (residues 44-93); test: small molecules binding HPV E7 44-93 – biochemical, small-molecule microarray, residues 44-93, 635 nm fluorescence, primary screen (AID 1108); conditions: fluorescence 635 nm, higher = more signal;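 note: E7 fragment applied at 1 µg/mL in TBST for 1 h at 4 C; score combines spot fluorescence with its signal to noise ratio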
# [12] = hepatitis C replication reporter changes, two-sided – Huh7 cells, luciferase reporter, HCV replication inhibitor project, primary screen (AID 1109); conditions: Huh7 HCV replicon luciferase reporter, 48 h; higher = more signal;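 note: huh7 hepatoma cells harbouring a luciferase neomycin HCV replicon reporter; luciferase luminescence as measure of HCV replicon replication; test concentration not given here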
# [13] = target: Left-right determination factor 2 (Homo sapiens) (UniProt O00292); test: small molecules binding LEFTY2 protein – biochemical, small-molecule microarray, 635 nm fluorescence scan, primary screen (AID 1110); conditions: higher = more signal
# Chain of Left-right determination factor 2 (Homo sapiens) (O00292 whole entry, looked up): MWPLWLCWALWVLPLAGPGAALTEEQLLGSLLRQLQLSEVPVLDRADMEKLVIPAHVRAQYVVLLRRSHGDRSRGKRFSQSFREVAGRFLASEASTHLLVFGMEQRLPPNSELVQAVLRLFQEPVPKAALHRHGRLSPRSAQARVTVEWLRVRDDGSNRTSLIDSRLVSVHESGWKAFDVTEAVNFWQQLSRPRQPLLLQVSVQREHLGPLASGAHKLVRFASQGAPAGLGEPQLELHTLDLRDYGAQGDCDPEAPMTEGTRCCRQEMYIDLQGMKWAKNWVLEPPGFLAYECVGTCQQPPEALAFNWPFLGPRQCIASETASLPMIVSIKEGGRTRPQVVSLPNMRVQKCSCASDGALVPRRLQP
# [14] = target: Calmodulin-1 (Homo sapiens) (UniProt P0DP23); test: small molecules binding calmodulin-1 with EGTA – biochemical, small-molecule microarray, Cy5-labelled CALM1, profiling panel (AID 1111); conditions: Cy5-CALM1 binding fluorescence, higher = more signal;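 note: labelled calmodulin applied in Tris saline Tween buffer holding calcium plus EGTA and DTT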
# [15] = target: Calmodulin-1 (Homo sapiens) (UniProt P0DP23); test: small molecules binding Ca-loaded calmodulin-1 – biochemical, small-molecule microarray, Cy5-labelled CALM1, plus calcium, artefact control for SMM control-protein annotation, profiling panel (AID 1112); conditions: Cy5-CALM1 binding fluorescence, higher = more signal;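 note: score merges spot fluorescence with signal to noise from triplicate slides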
# [16] = probe aWnt5a binding to arrayed compounds – biochemical, biotinylated probe, 635/667 nm fluorescence, primary screen (AID 1113); conditions: small-molecule microarray, higher = more signal;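 note: score merges 667 nm fluorescence intensity with signal-to-noise per printed feature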
# [17] = probe aShh binding to arrayed compounds – biochemical, biotinylated probe, 635/667 nm fluorescence, primary screen (AID 1114); conditions: small-molecule microarray, higher = more signal;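 note: probe is biotin-labelled aShh protein from a stem cell growth factor screen; measures binding of labelled protein to compounds printed on the slide; score merges feature fluorescence at 667 nm with signal-to-noise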
# [18] = probe aNog binding to arrayed compounds – biochemical, biotinylated probe, 635/667 nm fluorescence, primary screen (AID 1115); conditions: small-molecule microarray, higher = more signal;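 note: probe is biotinylated aNog protein used at 0.15 µg/mL for 1 h at 4 C; z-score combines 667 nm fluorescence of each spot with its signal to noise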
# [19] = target: Torsin-1A-interacting protein 1 (Homo sapiens) (UniProt Q5JTV8); test: compound microarray binding of lysate hLAP1 – cell lysate, small-molecule microarray, COS7 lysate, 635/667 nm fluorescence, primary screen (AID 1116); conditions: 635 nm fluorescence, higher = more signal
# Chain of Torsin-1A-interacting protein 1 (Homo sapiens) (Q5JTV8 whole entry, looked up): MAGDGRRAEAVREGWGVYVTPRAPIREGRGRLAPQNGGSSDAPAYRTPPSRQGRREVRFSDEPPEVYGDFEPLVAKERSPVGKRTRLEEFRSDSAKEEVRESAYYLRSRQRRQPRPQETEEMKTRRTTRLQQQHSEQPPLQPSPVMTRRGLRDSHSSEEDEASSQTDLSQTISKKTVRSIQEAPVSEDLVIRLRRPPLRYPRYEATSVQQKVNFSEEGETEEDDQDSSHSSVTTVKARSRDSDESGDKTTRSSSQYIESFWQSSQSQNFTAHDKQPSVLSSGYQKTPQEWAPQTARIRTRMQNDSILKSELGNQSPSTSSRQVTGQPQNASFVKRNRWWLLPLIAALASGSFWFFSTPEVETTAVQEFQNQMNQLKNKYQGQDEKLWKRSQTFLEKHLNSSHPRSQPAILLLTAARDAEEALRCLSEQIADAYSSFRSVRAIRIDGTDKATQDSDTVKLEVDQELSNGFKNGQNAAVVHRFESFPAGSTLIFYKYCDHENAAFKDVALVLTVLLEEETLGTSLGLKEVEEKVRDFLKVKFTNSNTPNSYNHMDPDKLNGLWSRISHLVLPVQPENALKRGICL
# [20] = target: Alpha-bungarotoxin (Bungarus multicinctus) (UniProt P60615); test: compounds binding labelled alpha-BTX control protein – biochemical, small-molecule microarray, Alexa647 label, 635/667 nm fluorescence, artefact control for SMM control protein annotation, profiling panel (AID 1117); conditions: alpha-BTX-A647 binding fluorescence, higher = more signal
# Chain of Alpha-bungarotoxin (Bungarus multicinctus) (P60615 whole entry, looked up): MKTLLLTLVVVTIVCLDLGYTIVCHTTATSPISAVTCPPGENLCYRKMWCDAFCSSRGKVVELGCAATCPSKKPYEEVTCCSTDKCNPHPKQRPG
SMILES,composite z-score [1],composite z-score [2],composite z-score [3],z-score [4],composite z-score [5],composite z-score [6],composite z-score [7],composite z-score [8],composite z-score [9],composite z-score [10],composite z-score [11],z-score [12],composite z-score [13],composite z-score [14],composite z-score [15],composite z-score [16],composite z-score [17],composite z-score [18],composite z-score [19],composite z-score [20]
CCCC=C(CCC)[C@@H](NS(=O)(=O)c1ccc(C(F)(F)F)cc1)c1ccc(-c2ccccc2)cc1,0.163,0.888,0.83,-1.69 (inactive),1.13,0.72,0.201,0.38,-0.112,0.835,1.32,-1.08,0.34,1.06,0.878,0.145,0.217,0.157,0.0541,0.709
COC(=O)C[C@H]1O[C@]2(C(=O)N(C)c3ccccc32)[C@@H](C)[C@@H]1[Si](C)(C)c1ccc(OC)cc1,0.377,-0.198,-0.514,-1.78 (inactive),1.29,0.637,0.309,0.558,0.344,-0.27,0.353,-2,1.02,0.0348,-0.327,0.0502,-0.271,-0.141,0.335,0.449
C/C(=N\O)C(=O)NCCCCCNC(=O)OCc1ccccc1,0.807,-0.186,-0.472,-0.508 (inactive),0.554,0.777,0.479,1.03,0.497,0.102,0.63,-0.0365,0.516,0.169,-0.269,0.0115,-0.262,0.32,0.371,1.06
COC(=O)C1=CC(c2ccc(CO)cc2)=CC(C2CC2)N(Cc2sc3ccccc3c2Cl)C=C1C(=O)OC (stereo not given),1.55,1.02,0.978,-1.16 (inactive),0.855,1.3,0.242,1.19,0.304,0.715,1.29,-1.27,0.204,2.45,0.975,0.0017,0.246,1.38,2.42,2.75
C=C(COC)/C(=C/C[C@@H](OC(=O)c1ccncc1)c1ccc(OCCO)cc1)c1cc(C(=O)OC)ccc1OC,1.3,0.318,0.421,-1.43 (inactive),0.635,1.25,0.16,0.461,0.214,0.147,0.355,-1.63,-0.428,0.947,-0.777,-0.175,-0.0146,0.475,1.45,2.04
